Assay in all cases: DAPPL (digital affinity profiling via proximity ligation, sequencing); 10 mM Tris-HCl pH 7.5, 50 mM NaCl, 1 mM DTT, 4% glycerol, room temperature, 30 min; GST-TFs on glutathione beads, 16-mer random dsDNA library, 0.1% formaldehyde crosslink after washing; high values mean tight binding
What all share (details): protein: recombinant; tags: N-terminal GST; dsDNA, one strand shown

For one assay, the target named is T1, ERF (Homo sapiens, UniProt P50548 1-548).
T1 sequence: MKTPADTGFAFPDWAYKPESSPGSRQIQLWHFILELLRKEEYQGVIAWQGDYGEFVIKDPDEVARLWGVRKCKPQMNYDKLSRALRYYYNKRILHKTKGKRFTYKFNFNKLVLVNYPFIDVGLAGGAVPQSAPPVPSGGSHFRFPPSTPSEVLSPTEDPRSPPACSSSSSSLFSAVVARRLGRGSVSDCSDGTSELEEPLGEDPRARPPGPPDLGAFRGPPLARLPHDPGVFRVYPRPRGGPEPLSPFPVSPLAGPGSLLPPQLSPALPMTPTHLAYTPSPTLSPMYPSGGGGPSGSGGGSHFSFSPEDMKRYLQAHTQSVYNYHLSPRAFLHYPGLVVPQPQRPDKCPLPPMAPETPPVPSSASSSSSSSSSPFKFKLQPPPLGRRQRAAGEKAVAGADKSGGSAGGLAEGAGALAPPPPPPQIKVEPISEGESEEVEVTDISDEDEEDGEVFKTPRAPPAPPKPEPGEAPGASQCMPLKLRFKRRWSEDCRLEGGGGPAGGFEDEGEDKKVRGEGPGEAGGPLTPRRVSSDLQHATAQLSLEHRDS
Summed up:
(§1)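 Binding signal is given per hexamer as its read frequency for a factor divided by its frequency in the tag-only sample. GST-fused human transcription factors were expressed in yeast, captured on glutathione beads, barcoded with DNA and pooled with that sample, then incubated with 200 nmole of a 16-mer random double-stranded DNA library in Tris/NaCl/DTT/glycerol buffer for 30 min at room temperature. The pools were then washed, crosslinked, proximity-ligated, amplified by PCR and sequenced on an Illumina NextSeq500.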

A further assay has as its target T2, ETV3L (Homo sapiens, UniProt Q6ZN32 1-361).
T2 sequence: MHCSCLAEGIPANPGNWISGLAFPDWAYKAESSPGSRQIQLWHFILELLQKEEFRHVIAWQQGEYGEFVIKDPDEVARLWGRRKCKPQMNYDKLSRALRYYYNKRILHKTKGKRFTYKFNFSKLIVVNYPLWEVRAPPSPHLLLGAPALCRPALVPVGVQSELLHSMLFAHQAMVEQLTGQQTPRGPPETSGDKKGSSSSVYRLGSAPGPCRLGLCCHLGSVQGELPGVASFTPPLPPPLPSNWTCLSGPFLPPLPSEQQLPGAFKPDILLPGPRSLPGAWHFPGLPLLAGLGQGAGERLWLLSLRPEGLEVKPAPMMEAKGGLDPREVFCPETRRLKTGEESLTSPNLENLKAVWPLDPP
Summed up:
as §1

The next assay deals with T3, ETS2 (Homo sapiens, UniProt P15036 1-469).
T3 sequence: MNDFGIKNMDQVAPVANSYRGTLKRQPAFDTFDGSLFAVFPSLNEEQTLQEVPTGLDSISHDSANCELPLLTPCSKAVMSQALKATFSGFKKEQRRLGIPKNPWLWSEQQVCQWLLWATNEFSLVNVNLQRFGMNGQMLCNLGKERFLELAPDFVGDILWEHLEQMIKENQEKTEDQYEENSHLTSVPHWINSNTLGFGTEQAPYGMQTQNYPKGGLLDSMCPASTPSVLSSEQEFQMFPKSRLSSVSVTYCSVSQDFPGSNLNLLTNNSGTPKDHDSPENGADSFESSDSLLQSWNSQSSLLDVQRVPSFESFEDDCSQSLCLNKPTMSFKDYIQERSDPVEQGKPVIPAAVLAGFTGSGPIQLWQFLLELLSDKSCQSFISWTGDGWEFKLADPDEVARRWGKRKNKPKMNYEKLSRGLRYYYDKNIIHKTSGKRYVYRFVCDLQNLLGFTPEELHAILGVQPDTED
In a few lines:
as §1

Another assay addresses T4, SPDEF (Homo sapiens, UniProt O95238 1-335).
T4 sequence: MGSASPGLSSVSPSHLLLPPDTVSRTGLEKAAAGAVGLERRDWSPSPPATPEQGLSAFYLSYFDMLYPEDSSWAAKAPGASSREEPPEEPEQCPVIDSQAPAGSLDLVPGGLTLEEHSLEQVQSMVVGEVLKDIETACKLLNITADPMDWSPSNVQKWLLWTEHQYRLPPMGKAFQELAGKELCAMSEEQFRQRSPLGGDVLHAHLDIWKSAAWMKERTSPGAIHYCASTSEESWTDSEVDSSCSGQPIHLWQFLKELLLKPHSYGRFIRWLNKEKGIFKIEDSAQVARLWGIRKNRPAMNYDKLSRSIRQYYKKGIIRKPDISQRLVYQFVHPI
In a few lines:
as §1

The next assay has as its target T5, ETV7 (Homo sapiens, UniProt Q9Y603 1-341).
T5 sequence: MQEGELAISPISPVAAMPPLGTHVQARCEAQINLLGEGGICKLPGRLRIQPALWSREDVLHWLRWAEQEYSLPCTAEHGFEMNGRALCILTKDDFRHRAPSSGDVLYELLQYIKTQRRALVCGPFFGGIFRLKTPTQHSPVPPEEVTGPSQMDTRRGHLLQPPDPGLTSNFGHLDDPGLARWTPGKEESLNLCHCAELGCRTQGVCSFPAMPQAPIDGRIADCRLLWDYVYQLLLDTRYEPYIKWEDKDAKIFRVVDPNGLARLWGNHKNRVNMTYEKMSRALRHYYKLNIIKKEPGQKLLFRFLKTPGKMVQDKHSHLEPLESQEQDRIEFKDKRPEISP
Summed up:
as §1

A further assay deals with T6, ELF5 (Homo sapiens, UniProt Q9UKW6-2 1-255).
T6 sequence: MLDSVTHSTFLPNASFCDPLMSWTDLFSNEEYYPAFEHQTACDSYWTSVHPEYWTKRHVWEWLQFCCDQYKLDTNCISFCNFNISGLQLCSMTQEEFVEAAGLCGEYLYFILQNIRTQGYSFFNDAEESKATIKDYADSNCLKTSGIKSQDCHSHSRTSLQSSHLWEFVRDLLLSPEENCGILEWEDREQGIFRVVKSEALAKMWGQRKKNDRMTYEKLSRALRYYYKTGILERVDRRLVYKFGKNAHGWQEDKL
In a few lines:
as §1

For another assay, the target named is T7, ETV3 (Homo sapiens, UniProt P41162-2 1-143).
T7 sequence: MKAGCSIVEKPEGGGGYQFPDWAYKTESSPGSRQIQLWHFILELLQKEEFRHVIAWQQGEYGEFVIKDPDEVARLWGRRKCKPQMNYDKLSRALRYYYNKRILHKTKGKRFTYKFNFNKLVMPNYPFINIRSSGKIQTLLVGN
Summed up: as §1

Another assay concerns the target ETV6 (Homo sapiens, UniProt P41212 1-452). In a few lines: as §1

Chain of ETV6 (P41212 whole entry): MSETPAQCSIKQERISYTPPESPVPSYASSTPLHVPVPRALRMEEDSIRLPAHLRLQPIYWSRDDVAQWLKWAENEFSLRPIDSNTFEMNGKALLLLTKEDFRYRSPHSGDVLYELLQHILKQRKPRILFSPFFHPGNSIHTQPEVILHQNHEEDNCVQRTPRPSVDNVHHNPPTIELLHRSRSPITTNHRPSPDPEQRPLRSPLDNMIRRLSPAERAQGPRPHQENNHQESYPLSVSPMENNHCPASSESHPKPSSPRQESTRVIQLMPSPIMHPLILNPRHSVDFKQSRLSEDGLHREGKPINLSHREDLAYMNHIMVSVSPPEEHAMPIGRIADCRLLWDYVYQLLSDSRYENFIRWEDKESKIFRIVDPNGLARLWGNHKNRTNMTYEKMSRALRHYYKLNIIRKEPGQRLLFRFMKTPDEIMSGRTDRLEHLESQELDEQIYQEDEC

With GCCTAA, the binding signal with ERF was 1.22 fold enrichment (6-mer frequency, TF over GST control); in the assay with ETV3L, 1.22 fold enrichment (6-mer frequency, TF over GST control); in the assay with ETS2 it was 1.31 fold enrichment (6-mer frequency, TF over GST control); with SPDEF it was 1.11 fold enrichment (6-mer frequency, TF over GST control); with ETV7 it was 1.19 fold enrichment (6-mer frequency, TF over GST control); in the assay with ELF5, 1.18 fold enrichment (6-mer frequency, TF over GST control). For the same sequence, the binding signal in the assay with ETV3 was 1.21 fold enrichment (6-mer frequency, TF over GST control); in the assay with ETV6, 1.13 fold enrichment (6-mer frequency, TF over GST control).
For the sequence TCATCC, the binding signal with ERF was 1.2 fold enrichment (6-mer frequency, TF over GST control); with ETV3L, 1.42 fold enrichment (6-mer frequency, TF over GST control); with ETS2, 1.35 fold enrichment (6-mer frequency, TF over GST control); in the assay with SPDEF it was 1.85 fold enrichment (6-mer frequency, TF over GST control); in the assay with ETV7 it was 1.24 fold enrichment (6-mer frequency, TF over GST control); in the assay with ELF5 it was 1.6 fold enrichment (6-mer frequency, TF over GST control). Further, the binding signal is 1.55 fold enrichment (6-mer frequency, TF over GST control) in the assay with ETV3 and 1.38 fold enrichment (6-mer frequency, TF over GST control) in the assay with ETV6.
As for TGGTCT, the binding signal with ERF was 1.52 fold enrichment (6-mer frequency, TF over GST control); with ETV3L it was 1.55 fold enrichment (6-mer frequency, TF over GST control); with ETS2 it was 1.39 fold enrichment (6-mer frequency, TF over GST control); with SPDEF, 1.35 fold enrichment (6-mer frequency, TF over GST control); with ETV7 it was 1.28 fold enrichment (6-mer frequency, TF over GST control); with ELF5 it was 1.55 fold enrichment (6-mer frequency, TF over GST control). The binding signal with ETV3 was 1.44 fold enrichment (6-mer frequency, TF over GST control); with ETV6, 1.42 fold enrichment (6-mer frequency, TF over GST control).
With CTATCT, the binding signal in the assay with ERF is 1.42 fold enrichment (6-mer frequency, TF over GST control); with ETV3L, 1.39 fold enrichment (6-mer frequency, TF over GST control); in the assay with ETS2 it was 1.39 fold enrichment (6-mer frequency, TF over GST control); in the assay with SPDEF it was 1.3 fold enrichment (6-mer frequency, TF over GST control); in the assay with ETV7, 1.4 fold enrichment (6-mer frequency, TF over GST control); with ELF5 it was 1.3 fold enrichment (6-mer frequency, TF over GST control). Moreover, the binding signal in the assay with ETV3 is 1.28 fold enrichment (6-mer frequency, TF over GST control); with ETV6, 1.32 fold enrichment (6-mer frequency, TF over GST control).
CGTATA: the binding signal with ERF was 1.13 fold enrichment (6-mer frequency, TF over GST control); in the assay with ETV3L, 1.1 fold enrichment (6-mer frequency, TF over GST control); with ETS2, 1.11 fold enrichment (6-mer frequency, TF over GST control); in the assay with SPDEF it was 1.21 fold enrichment (6-mer frequency, TF over GST control); with ETV7 it was 1.15 fold enrichment (6-mer frequency, TF over GST control); with ELF5, 1.16 fold enrichment (6-mer frequency, TF over GST control). Besides, the binding signal is 1.18 fold enrichment (6-mer frequency, TF over GST control) with ETV3 and 1.08 fold enrichment (6-mer frequency, TF over GST control) in the assay with ETV6.
Turning to GTTGCT, the binding signal in the assay with ERF is 1.27 fold enrichment (6-mer frequency, TF over GST control); with ETV3L, 1.26 fold enrichment (6-mer frequency, TF over GST control); with ETS2, 1.22 fold enrichment (6-mer frequency, TF over GST control); with SPDEF, 1.27 fold enrichment (6-mer frequency, TF over GST control); with ETV7, 1.38 fold enrichment (6-mer frequency, TF over GST control); in the assay with ELF5, 1.27 fold enrichment (6-mer frequency, TF over GST control). For the same sequence, the binding signal with ETV3 is 1.51 fold enrichment (6-mer frequency, TF over GST control); with ETV6, 1.29 fold enrichment (6-mer frequency, TF over GST control).
TATCTT: the binding signal was 1.32 fold enrichment (6-mer frequency, TF over GST control) with ERF; 1.41 fold enrichment (6-mer frequency, TF over GST control) in the assay with ETV3L; 1.29 fold enrichment (6-mer frequency, TF over GST control) with ETS2; 1.32 fold enrichment (6-mer frequency, TF over GST control) with SPDEF; 1.22 fold enrichment (6-mer frequency, TF over GST control) with ETV7; 1.4 fold enrichment (6-mer frequency, TF over GST control) in the assay with ELF5. For the same sequence, the binding signal with ETV3 was 1.25 fold enrichment (6-mer frequency, TF over GST control); in the assay with ETV6, 1.18 fold enrichment (6-mer frequency, TF over GST control).
For TCATTT, the binding signal with ERF was 1.37 fold enrichment (6-mer frequency, TF over GST control); with ETV3L, 1.47 fold enrichment (6-mer frequency, TF over GST control); with ETS2 it was 1.41 fold enrichment (6-mer frequency, TF over GST control); with SPDEF, 1.22 fold enrichment (6-mer frequency, TF over GST control); with ETV7, 1.37 fold enrichment (6-mer frequency, TF over GST control); with ELF5 it was 1.32 fold enrichment (6-mer frequency, TF over GST control). Besides, the binding signal is 1.3 fold enrichment (6-mer frequency, TF over GST control) with ETV3 and 1.35 fold enrichment (6-mer frequency, TF over GST control) in the assay with ETV6.
Consider TACCTC, for which the binding signal with ERF was 1.32 fold enrichment (6-mer frequency, TF over GST control); with ETV3L, 1.43 fold enrichment (6-mer frequency, TF over GST control); in the assay with ETS2 it was 1.26 fold enrichment (6-mer frequency, TF over GST control); in the assay with SPDEF it was 1.23 fold enrichment (6-mer frequency, TF over GST control); with ETV7, 1.19 fold enrichment (6-mer frequency, TF over GST control); in the assay with ELF5 it was 1.29 fold enrichment (6-mer frequency, TF over GST control). The binding signal with ETV3 is 1.25 fold enrichment (6-mer frequency, TF over GST control); with ETV6 it was 1.11 fold enrichment (6-mer frequency, TF over GST control).

Source of the values: publication PMC7862700, “An all-to-all approach to the identification of sequence-specific readers for epigenetic DNA modifications on cytosine”.
